# Source: PubChem BioAssay (National Center for Advancing Translational Sciences (NCATS))
# An excerpt weighted towards active compounds, which were near 17% of everything screened.
# DT40 TDP1 CPT – growth inhibition of DT40 Tdp1-/-;hTDP1 cells with camptothecin (screen for TDP1 inhibitors); chicken DT40 Tdp1-/-;hTDP1 cells + 20 nM CPT, ATP luminescence, 48 h; Potency, µM (titrated, usually from 46.2 µM), for inactives: at the top dose activity change, negative = growth inhibition, hits mostly inhibitors; hit rate 12% among 420,000; also: % is scaled to controls: 0 for no effect and ±100 for the full control effect; nearly all actives have a fitted effect of over 55% in size
#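 Chicken DT40 Tdp1-/- cells stably complemented with human TDP1 were seeded at 400 cells/well in medium containing 20 nM camptothecin, exposed to pin-transferred compounds, and grown at 37 °C for at least 48 hr. Viability was read as ATP luminescence.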
# DT40 TDP1 no CPT – qHTS for Inhibitors of human tyrosyl-DNA phosphodiesterase 1 (TDP1): qHTS in cells in absence of CPT; DT40 Tdp1-/- hTDP1 cells, no CPT, ATP luminescence, 48 h; Potency, µM (doses to about 46.2 µM), inactives show at the top dose activity change, negative = growth inhibition, actives largely listed as inhibitors; hit rate 15% among 420,000; AID 686978, 2013; also: % is scaled to controls: 0 for no effect and ±100 for the full control effect; nearly all actives have a fitted effect of over 55% in size
#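 Readout: luminescence from CellTiter-Glo after 30 min in the dark at RT. Cells: DT40 Tdp1-/- with stable hTDP1, 400/well. Exposure: compounds alone, ≥48 hr, 37 °C.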
# TDP1 inh – inhibitors of human tyrosyl-DNA phosphodiesterase TDP1. Q9NUW8. recombinant TDP1, AlphaScreen DNA substrate cleavage. Potency, µM (highest dose often 130 µM), for inactives: at the highest dose activity change, negative = inhibition, hits mostly inhibitors. hit rate 0.28% among 350,000. AID 485290; also: % is scaled to controls: 0 for no effect and ±100 for the full control effect; nearly all actives have a fitted effect of over 40% in size
# Target sequence (Q9NUW8 whole entry, looked up): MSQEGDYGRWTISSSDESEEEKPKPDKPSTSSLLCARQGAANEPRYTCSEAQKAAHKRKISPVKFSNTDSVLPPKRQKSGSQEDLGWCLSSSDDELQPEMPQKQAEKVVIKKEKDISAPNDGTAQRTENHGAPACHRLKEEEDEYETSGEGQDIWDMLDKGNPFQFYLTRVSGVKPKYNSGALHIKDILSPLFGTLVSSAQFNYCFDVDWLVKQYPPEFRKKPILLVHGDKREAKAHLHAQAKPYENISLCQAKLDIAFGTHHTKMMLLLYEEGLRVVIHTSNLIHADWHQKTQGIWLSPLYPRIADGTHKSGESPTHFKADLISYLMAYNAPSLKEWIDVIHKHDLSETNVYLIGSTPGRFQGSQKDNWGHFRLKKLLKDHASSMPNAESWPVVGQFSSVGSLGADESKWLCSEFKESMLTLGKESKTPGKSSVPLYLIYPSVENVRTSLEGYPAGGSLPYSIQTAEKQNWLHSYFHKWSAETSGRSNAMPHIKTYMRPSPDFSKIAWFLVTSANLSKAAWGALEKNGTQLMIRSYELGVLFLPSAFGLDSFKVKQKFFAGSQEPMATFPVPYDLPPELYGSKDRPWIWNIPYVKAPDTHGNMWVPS
#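 Steps: enzyme plus compound, 15 min RT; add biotin/phosphotyrosine-FITC oligonucleotide (15 nM final), react 5 min; add donor/acceptor beads (10 ug/ml final), 10 min; read AlphaScreen. Tdp1 at 1 nM final.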
# ClpP mod – qHTS Assay for Activators of ClpP; Potency, µM (top dose mostly 57.5 µM), inactives show at the highest dose activity change, negative = active; hit rate 1.9% among 340,000; purified B. subtilis ClpP, FRET peptide cleavage, 20 min; AID 651965, 2013; ATP-dependent Clp protease proteolytic subunit (Bacillus subtilis (strain 168)), P80244; active = well fitted falling curve with a large enough effect; inconclusive = small, poorly fitted or top-dose-only effect; inactive = no such curve, though single readings can be large or run the other way; also: the source files actives as falling curves though it sought activators and does not explain the sign; nearly all actives have a fitted effect of over 65% in size
#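 Buffer: 100 mM Tris/HCl pH8, 100 mM KCl, 0.05% low protease BSA, 2.5% glycerol, 0.01% Tween-20. ClpP 10 microg/mL final; 20 min RT; delta FRET normalized to ADEP and DMSO controls.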
# * marks the source's active call; other numbers are inactive results; ? = inconclusive; / = not tested or not shown; ! = not confirmed by another sample; [ ] = remark or other dose. Unless noted, calls follow the shape of the dose curve; as a rule, active = well fitted curve in the direction sought with a large enough effect; inconclusive = small, poorly fitted or top-dose-only effect, or another doubt; inactive = no such curve, though single readings can be large; an effect the other way counts as inactive or inconclusive. Potency is read from the fitted curve at half-maximal effect.
SMILES,DT40 TDP1 CPT,DT40 TDP1 no CPT,TDP1 inh,ClpP mod
CC(=O)Oc1ccc(C#C/C=C2\c3ccccc3C(=O)N2c2ccccc2)cc1,23µM*,21µM*,4%,-1%
O=C(COC(=O)C12CC3CC(CC(Cl)(C3)C1)C2)NCc1ccco1,/,/,2%,/
O=c1c(-c2ccccc2)nc2cnc(N3CCOCC3)nc2n1C[C@H]1CCCO1,0%,12%,/,/
Cc1ccc(NC(=O)c2ccc(-n3c(C)nnc3C)cc2)cc1F,-23%,-30%,1%,-2%
COc1ccccc1NC(=O)c1cc(N)cc(C(=O)Nc2ccccc2OC)c1,23µM*,?,/,-5%
COc1ccc(-c2csc3ncnc(Cl)c23)cc1,?,?,-1%,-1%
CC(=O)N1c2ccc(S(=O)(=O)NCC3CCC(C(=O)Nc4cc(C)ccc4C)CC3)cc2CC1C (stereo not drawn),23µM*,18µM*,-3%,1%
CC1CCN(C(=O)c2ccc(NC3=C(Cl)C(=O)N(Cc4ccccc4)C3=O)cc2)CC1,18µM*,12µM*,3%,-3%
COc1ncc2nc(-c3ccc(Cl)cc3)c(=O)n(CCC#N)c2n1,22%,2%,/,/
CCCn1c(-c2cccc([N+](=O)[O-])c2)nc2c1c(=O)[nH]c(=O)n2Cc1ccccc1,21µM*,16µM*,3%,-3%
COc1ccc(Br)cc1C1NC(=O)c2c(sc3c2CCN(C)C3)N1 (stereo not drawn),-2%,-24%,-2%,-16%
C=C(C)C1CC=C(C)CC1 (stereo not drawn),-11%,-1%,4%,/
Clc1ccc(-n2cc(-c3ccc(Br)cc3)[n+]3c2CCCCC3)cc1,5.8µM*,6.5µM*,3%,0%
CN(C)c1ccc(-c2nc(NC3CCNCC3)c3ccccc3n2)cc1,1.3µM*,1.2µM*,-4%[56.1 µM],/
O=C(CCC1N=C2c3ccccc3N=C(SCc3ccc(Cl)cc3)N2C1=O)N1CCN(c2ccccc2)CC1 (stereo not drawn),16µM*,21µM*,5%,-3%
CCC/C=C/c1ccc(CN2C(CC(C)C)C(=O)N(Cc3cn(Cc4ccco4)nn3)CCS2(=O)=O)cc1 (stereo not drawn),?,?,/,-1%
CCC(=O)N(Cc1ccc(C)cc1)Cc1cc2cc3c(cc2[nH]c1=O)OCO3,-27%,-27%,0%,32µM*
COC(=O)c1ccc(-n2nnc(-c3nsc(NC(=O)c4ccc(Cl)cc4)n3)c2C)cc1,-18%,-4%,-1%,-3%
CCc1ccccc1Nc1nc2ccccc2[nH]1,?,15µM*,/,-1%
CC(C)(C)c1nnc(NC(=O)Nc2ccc(Cl)cc2)s1,?,16µM*,2%,/
COc1ccc(NC(=O)CN2c3cccc4cccc(c34)S2(=O)=O)cc1OC,?,7.3µM*,/,-14%
O=C(NC(NC1CCS(=O)(=O)C1)C(Cl)(Cl)Cl)c1cccc(Cl)c1 (stereo not drawn),-3%,-19%,4%,-2%
COc1cc2c(C#CCCO)c(-c3ccsc3)oc(=O)c2cc1OC,?,8.2µM*,1%,4%
COc1cc(NC(=O)C2Cc3ccccc3N2C(=O)c2ccccc2)cc(OC)c1 (stereo not drawn),?,?,4%,4%
Cc1ccc(C(=O)CCNc2ccc(Br)cc2)o1,13µM*,13µM*,4%,1%
SMILES,DT40 TDP1 CPT,DT40 TDP1 no CPT,TDP1 inh,ClpP mod
CCc1nc2ccc(C(=O)Nc3cccc(OCC(=O)N(C)C)c3)cn2c1N(C)C(=O)c1ccncc1,12%,0%,/,-2%
O=c1c(Br)c(Br)cnn1-c1ccccc1,4.1µM*,3.7µM*,-5%,/
O=C(CN1Cc2ccccc2OC(c2ccsc2)C1)N1CCN(Cc2ccc3c(c2)OCO3)CC1 (stereo not drawn),-11%[9.04 µM],23µM*,/,/
Cc1cc(-c2nnc(SCC(=O)Nc3ccc(Br)cc3F)n2N)n[nH]1,-17%,11%,1%,2%
CCOC(=O)C(C)Sc1nc(-c2ccccn2)ncc1OC (stereo not drawn),2.9µM*,5.8µM*,3%,/
Cc1c(C(=O)N(C)Cc2ccccc2)oc2ccc(S(=O)(=O)N3CCCC3)cc12,-22%,?,4%,-1%
COc1cc(C(=O)Oc2ccccc2/C=N/NC(=O)c2ccc(Cl)cc2Cl)cc(OC)c1OC,0.65µM*,0.92µM*,3%,-7%
Cc1ccccc1NC(=O)C1CCN(S(=O)(=O)c2cccc3nonc23)CC1,2%,1%,9%,0%
CC(=O)N(C)c1nnc(-c2ccccn2)s1,-6%,?,2%,?
CSCC(=O)N1CCCC(N2CCN(c3cccc(C(F)(F)F)c3)CC2)C1 (stereo not drawn),-28%,?,3%,1%
CCCNC(=O)C1CCC(Cn2c(=O)c3sccc3n(CC(=O)NCc3cccc(OC)c3OC)c2=O)CC1 (stereo not drawn),?,4.1µM*,-3%,-3%
Cc1cccc(C)c1N1CCN(S(=O)(=O)c2ccc(F)cc2)CC1,?,16µM*,5%,-4%
CC1=C(CCN2CCN(C3CCCC3)C(CCO)C2)C(C)(C)CCC1 (stereo not drawn),21µM*,?,0%,/
CC(=O)Nc1nc(C2CC2)cc(-c2ccccc2)c1C#N,3%,1%,6%,/
CCc1cc[n+](C(C(=S)Nc2cccc(C)c2)=C([O-])c2ccc(C)c([N+](=O)[O-])c2)cc1,16µM*,/,/,0%
Cc1cc(C)n2nc(C(=O)OCC(=O)N3C(C)CCCC3C)nc2n1 (stereo not drawn),26%,-15%,/,0%
CCCCCCCCC(c1nc2ccccc2[nH]1)N1CCN=C1c1cc2ccccc2[nH]1 (stereo not drawn),7.3µM*,6.5µM*,/,-8%
CCOc1ccccc1CNC(=O)c1c(C)oc2ncnc(N3CCOCC3)c12,-1%,-7%,4%,0%
COc1cc(CN(C(=O)c2cccc(C)c2)c2ccccn2)cc(OC)c1OC,13µM*,13µM*,-1%,-1%
NC(=O)c1cc[n+](CC2=C(C(=O)[O-])N3C(=O)[C@@H](NC(=O)Cc4cccs4)[C@@H]3SC2)cc1,/,/,16µM*,/
COc1ccc(C(=O)c2ccc(N(C)C)cc2)c2ccccc12,1µM*,1.5µM*,0%,-2%
Cc1sc2ncn(CC(=O)N3CCN(c4ccccc4F)CC3)c(=O)c2c1S(=O)(=O)N1CCC(C)CC1,?,?,9%,-2%
CC(C)CC(=O)NC(=S)Nc1ccc(N2CCCC2)c(Cl)c1,-5%,-14%,-4%,-1%
CCn1cc(C(=O)N2CCN(c3ccccc3)CC2)c(=O)c2cc(S(=O)(=O)N3CCC(C)CC3)ccc21,?,-22%,5%,-1%
CC(O)[C@@H]1NC(=O)[C@H](Cc2ccccc2)NC(=O)[C@H](C(C)O)NC(=O)[C@H](CCCCN)NC(=O)[C@H](Cc2c[nH]c3ccccc23)NC(=O)[C@H](Cc2ccccc2)NC(=O)[C@H](Cc2ccccc2)NC(=O)[C@H](CC(N)=O)NC(=O)[C@H](CCCCN)NC(=O)[C@@H](NC(=O)CNC(=O)[C@H](C)N)CSSC[C@@H](C(=O)O)NC(=O)[C@H](CO)NC1=O (stereo partly drawn),-7%,-13%,/,/
Cc1cc2ncn(/N=C/c3ccc([N+](=O)[O-])o3)c2cc1C,13µM*,13µM*,10%,-1%
CC1CCCCC1NC(=O)COC(=O)c1ccc(N(C)C)cc1 (stereo not drawn),?,13µM*,10%,2%
O=C(Nc1cccc(O)c1)c1noc2c1CCc1ccccc1-2,16µM*!,?,6%,20%
COC(=O)[C@@H]1CCCN1C(=O)c1cc(NC(=O)c2ccccc2)cc2ncn(C3CCCC3)c12,-21%,-23%,/,/
